CHX counter – counter-screen hit for Shiga toxin inhibitors, cycloheximide. cell reporter, cycloheximide protein synthesis inhibition counterscreen. max response, %. actives 12% (n = 300,000); in the data active = max response mostly above about 13%, no sharp cut-off; inactive = mostly below about 14%; also: read at 38.3 µM for the half of the compounds with a filed dose
AMA1 RON2 block – AMA1-RON2 (P. falciparum) interaction inhibition; AlphaScreen AMA1-biotinylated RON2 peptide binding; Potency, µM (highest dose often 58.2 µM), usual class: inhibitors; actives 0.2% (n = 360,000); AID 720542; also: nearly all actives have a fitted effect of over 45% in size
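AMA1 (3D7) with his tag at 25 nM final met compounds first, then biotinylated RON2 peptide at 25 nM; detection used donor plus acceptor beads, 10 µg/mL apiece, read by AlphaScreen after 30 min at room temperature.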
Shiga toxin inh – inhibitors of Shiga toxin in Vero cells; Vero cells, Shiga toxin protein synthesis inhibition reporter; inhibition, % at 38.7 µM; actives 9.2% (n = 290,000); AID 2315; in the data active = inhibition mostly above about 28%, no sharp cut-off; inactive = mostly below about 43%
AmpC inh no detg – inhibitors of E. coli AmpC beta-lactamase without detergent; P00811; AmpC nitrocefin hydrolysis, absorbance 480 nm, 0.0001% Triton; Potency, µM (series often up to 57.1 µM), most hits filed as inhibitors; actives 0.52% (n = 330,000); AID 485341; also: nearly all actives have a fitted effect of over 20% in size
Target sequence (P00811 whole entry, looked up): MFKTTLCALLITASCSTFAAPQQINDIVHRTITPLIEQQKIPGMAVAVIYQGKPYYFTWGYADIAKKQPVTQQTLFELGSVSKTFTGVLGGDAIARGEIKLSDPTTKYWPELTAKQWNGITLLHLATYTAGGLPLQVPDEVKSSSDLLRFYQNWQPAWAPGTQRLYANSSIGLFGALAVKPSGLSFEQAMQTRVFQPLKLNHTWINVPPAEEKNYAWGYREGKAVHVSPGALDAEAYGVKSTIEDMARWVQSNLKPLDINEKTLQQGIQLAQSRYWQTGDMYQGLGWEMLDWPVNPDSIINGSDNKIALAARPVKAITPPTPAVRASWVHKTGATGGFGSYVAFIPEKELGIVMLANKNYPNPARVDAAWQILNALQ
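AmpC (5.3 nM in the dispensed reagent) in 20 mM phosphate pH 7.0 with 0.01% (detergent screen) or 0.0001% Triton X-100 was preincubated with compounds for 15 min at room temperature. Nitrocefin was then added from an 800 uM solution, and hydrolysis was followed at 480 nm.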
SARS PLP yeast – inhibitors of SARS-CoV papain-like protease in yeast; S. cerevisiae expressing SARS-CoV PLpro, growth rescue; actives 0.19% (n = 330,000); Potency, µM (series often up to 32.9 µM), hits mostly activators; AID 485353; calls by dose curve; also: nearly all actives have a fitted effect of over 55% in size
AmpC inh detg – AmpC beta-lactamase inhibition with detergent present; P00811; AmpC hydrolysis of nitrocefin, absorbance 480 nm, 0.01% Triton; Potency, µM (doses to about 114 µM), actives largely listed as inhibitors; actives 0.041% (n = 370,000); also: nearly all actives have a fitted effect of over 25% in size
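20 mM phosphate pH 7.0 + 0.01% (detergent screen) or 0.0001% Triton X-100; 5.3 nM AmpC reagent; cpd preinc 15 min RT; nitrocefin (800 uM stock) to start; A480 q20 s × 4 min; Activity was normalised to no-enzyme and no-compound control wells.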
Hits are given with their value; 0 = inactive; ? = inconclusive; - = no result shown. Many of the other results were omitted from the sample, so hits are more common in it than they were. Unless noted, calls follow the shape of the dose curve; as a rule, active = well fitted curve in the direction sought with a large enough effect; inconclusive = small, poorly fitted or top-dose-only effect, or another doubt; inactive = no such curve, though single readings can be large; an effect the other way counts as inactive or inconclusive.

SMILES | CHX counter | AMA1 RON2 block | Shiga toxin inh | AmpC inh no detg | SARS PLP yeast | AmpC inh detg
COC(=O)c1cccc(COC(=O)c2cccnc2SC)c1 | 21 | 0 | 0 | 0 | 0 | 0
Cc1ccccc1OCCCCn1c(CO)nc2ccccc21 | 0 | 0 | 0 | 0 | 0 | 0
C/C(=N/OC(=O)c1c(F)cccc1F)c1nccs1 | 0 | 0 | 0 | 0 | 0 | 0
NS(=O)(=O)c1ccc(NNC(=O)c2ccccc2C(=O)O)cc1 | 28.6 | 0 | 0 | 0 | 0 | 0
COc1ccc2oc(C(=O)Nc3nnc(C)s3)c(C)c2c1 | - | 0 | - | 0 | 0 | 0
CCCOc1ccc(NC(=O)CC2C(=O)N(c3ccc(F)cc3)C(=O)N2CC(C)C)cc1 (centres undefined) | - | - | - | - | - | 0
Cc1c(C(=O)OCC(C)(C)CN(C)C)oc2ccccc12 | 44 | 0 | 87 | 0 | 0 | ?
CN(Cc1ccccc1)C(=O)c1ccc(NC(=O)Cc2ccc(NC(=O)C3CCCN(C(=O)c4ccccc4)C3)cc2)cc1 (centres undefined) | - | 0 | - | - | - | -
Cc1cc(=O)n(Cc2ccc(OC(C)C)cc2)c(=S)[nH]1 | 0 | 0 | 0 | 0 | 0 | 0
Cc1noc(NS(=O)(=O)c2ccc(NC(=O)COc3ccc(C#N)cc3)cc2)c1C | - | 0 | - | 0 | 0 | -
COc1ccc(C(CC(=O)Nc2nccs2)C(C)C)cc1 (centres undefined) | 0 | 0 | 0 | 0 | 0 | 0
COc1cc(OC)c(N(C)S(=O)(=O)c2cccc(C(=O)OCC(=O)c3c[nH]c4ccccc34)c2)cc1Cl | 0 | 0 | 0 | 4µM | 0 | ?
COC(=O)c1cc(O)c(OCc2ccccc2)c(O)c1 | 18 | 0 | 0 | 0 | 0 | ?
CN(C)c1ccc(C(=O)OCC(=O)NCCNC(=O)COC(=O)c2ccc(N(C)C)cc2)cc1 | 30 | 0 | 71 | 0 | ? | 0
Cc1cc(C(=O)NNC(=O)CCCOc2ccccc2)c(C)o1 | - | 0 | - | 0 | 0 | 0
COc1cc(/C=N/NS(=O)(=O)c2ccc(C)cc2)ccc1OCc1cccc(C(=O)O)c1 | 53.6 | 0 | 182.6 | 0 | 0 | 0
Cc1nnc(SCC(=O)Nc2sccc2C#N)s1 | 0 | 0 | 0 | 0 | 0 | 0
O=C(c1ccc2ccccc2n1)N1CCN(c2ccccc2O)CC1 | 52 | 0 | 88 | 0 | 0 | 0
CCNC(=O)c1cc2ccccc2o1 | 0 | 0 | 0 | 0 | 0 | ?
CC(C)(C)NC(=O)C(c1ccncc1)N(C(=O)Cn1nnc(-c2ccc(F)cc2)n1)c1ccccc1F (centres undefined) | 20.6 | 0 | 0 | 0 | 0 | 0
O=C(Nc1ccc(-c2nc3cccnc3s2)cc1)c1ccco1 | 34 | 0 | 74 | 0 | 0 | ?
COc1cc(CNCC(O)c2ccccc2)ccc1OCc1ccc(Cl)nc1 (centres undefined) | 16.7 | 0 | 0 | 0 | 0 | 0
Cc1ccccc1NC(=O)/C(=C/c1cccs1)NC(=O)c1ccco1 | 0 | 0 | 0 | 0 | 0 | 0
O=C(CCNC(=O)C1CCN(S(=O)(=O)c2ccccc2)CC1)Nc1cccc(C(F)(F)F)c1 | 16 | 0 | 0 | 0 | 0 | 0
Cc1ccc(S(=O)(=O)c2nc(-c3ccco3)oc2SCC(C)C)cc1 | - | - | - | - | - | 0
SMILES | CHX counter | AMA1 RON2 block | Shiga toxin inh | AmpC inh no detg | SARS PLP yeast | AmpC inh detg
CC(=O)Nc1ccc(S(=O)(=O)NC2=NCN(CCOC(=O)c3ccccc3)CN2)cc1 | 0 | 0 | 0 | 0 | 0 | 0
CCSc1nnc(-c2ccc(Cl)cc2Cl)o1 | 57 | 0 | 85 | 0 | 0 | 0
CS(=O)(=O)c1ccc2nc(NC(=O)CN3CCN(Cc4ccccc4)CC3)sc2c1 | 0 | 0 | 0 | ? | 0 | 0
Cc1cccc(CC(=O)c2c[nH]c3ccccc23)c1 | 0 | 0 | 51 | 0 | 0 | 0
Nc1nc(Nc2ccccc2)nc(N2CCCC2)c1[N+](=O)[O-] | 39 | 0 | 58 | 0 | 0 | 0
Cc1ccc(NC(=O)c2cc3nc(-c4ccccc4)cc(-c4ccccc4)n3n2)cc1 | - | - | - | - | - | 0
CCOC(=O)COc1ccc(/C=C2/SC(=Nc3ccccc3)N(Cc3cccnc3)C2=O)cc1OC | 0 | 0 | 0 | 0 | 0 | 0
COc1cc(Cl)c(C)cc1NC(=O)c1ccccc1NC(=O)CN1CCOCC1 | 0 | 0 | 0 | 0 | 0 | 0
C/C(=N\Nc1ccc(F)cc1F)c1cccs1 | 35 | - | 0 | 0 | 0 | 0
Cc1ccc2nc(-c3ccc(NC(=O)CN4CCN(C(=O)c5ccco5)CC4)cc3)sc2c1 | 43 | 0 | 136 | 0 | 0 | 0
